Compounds with a hit are over-represented: about 2.7% of the library has one in this group of screens.
IP6K1 inh: IP6K1 kinase inhibition | Q92551 | IP6K1 kinase, ADP-Glo luminescence, 2 h; hits give low values | activity change, % (series mostly up to about 58 µM) | hit rate 0.81% among 140,000 | AID 1645851; in the data active = activity change below about -25%; note: % is set by controls: 0 for no effect and ±100 for the full control effect
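ADP-Glo luminescence measures ADP made by human IP6K1 during a 2 h RT reaction with ATP/IP6 (mix at 1.3 mM/130 uM); top library doses 57.5 and 19.1 uM final.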
KDM5B inh: blocks human KDM5B histone demethylase activity | Q9UGL1 | KDM5B demethylase, FDH-coupled NADH fluorescence (FDH is formaldehyde dehydrogenase) | Potency, µM (highest dose often 57.7 µM), most hits filed as inhibitors | hit rate 2.6% among 220,000 | AID 1347165; active = well fitted inhibition curve with a large enough effect; inconclusive = small, poorly fitted or top-dose-only effect; inactive = no such curve, though single readings can be large or run the other way; note: potency is the fitted concentration of half-maximal effect; 0% is about no effect; nearly all actives have a fitted effect of over 70% in size
Target sequence (Q9UGL1 whole entry, looked up): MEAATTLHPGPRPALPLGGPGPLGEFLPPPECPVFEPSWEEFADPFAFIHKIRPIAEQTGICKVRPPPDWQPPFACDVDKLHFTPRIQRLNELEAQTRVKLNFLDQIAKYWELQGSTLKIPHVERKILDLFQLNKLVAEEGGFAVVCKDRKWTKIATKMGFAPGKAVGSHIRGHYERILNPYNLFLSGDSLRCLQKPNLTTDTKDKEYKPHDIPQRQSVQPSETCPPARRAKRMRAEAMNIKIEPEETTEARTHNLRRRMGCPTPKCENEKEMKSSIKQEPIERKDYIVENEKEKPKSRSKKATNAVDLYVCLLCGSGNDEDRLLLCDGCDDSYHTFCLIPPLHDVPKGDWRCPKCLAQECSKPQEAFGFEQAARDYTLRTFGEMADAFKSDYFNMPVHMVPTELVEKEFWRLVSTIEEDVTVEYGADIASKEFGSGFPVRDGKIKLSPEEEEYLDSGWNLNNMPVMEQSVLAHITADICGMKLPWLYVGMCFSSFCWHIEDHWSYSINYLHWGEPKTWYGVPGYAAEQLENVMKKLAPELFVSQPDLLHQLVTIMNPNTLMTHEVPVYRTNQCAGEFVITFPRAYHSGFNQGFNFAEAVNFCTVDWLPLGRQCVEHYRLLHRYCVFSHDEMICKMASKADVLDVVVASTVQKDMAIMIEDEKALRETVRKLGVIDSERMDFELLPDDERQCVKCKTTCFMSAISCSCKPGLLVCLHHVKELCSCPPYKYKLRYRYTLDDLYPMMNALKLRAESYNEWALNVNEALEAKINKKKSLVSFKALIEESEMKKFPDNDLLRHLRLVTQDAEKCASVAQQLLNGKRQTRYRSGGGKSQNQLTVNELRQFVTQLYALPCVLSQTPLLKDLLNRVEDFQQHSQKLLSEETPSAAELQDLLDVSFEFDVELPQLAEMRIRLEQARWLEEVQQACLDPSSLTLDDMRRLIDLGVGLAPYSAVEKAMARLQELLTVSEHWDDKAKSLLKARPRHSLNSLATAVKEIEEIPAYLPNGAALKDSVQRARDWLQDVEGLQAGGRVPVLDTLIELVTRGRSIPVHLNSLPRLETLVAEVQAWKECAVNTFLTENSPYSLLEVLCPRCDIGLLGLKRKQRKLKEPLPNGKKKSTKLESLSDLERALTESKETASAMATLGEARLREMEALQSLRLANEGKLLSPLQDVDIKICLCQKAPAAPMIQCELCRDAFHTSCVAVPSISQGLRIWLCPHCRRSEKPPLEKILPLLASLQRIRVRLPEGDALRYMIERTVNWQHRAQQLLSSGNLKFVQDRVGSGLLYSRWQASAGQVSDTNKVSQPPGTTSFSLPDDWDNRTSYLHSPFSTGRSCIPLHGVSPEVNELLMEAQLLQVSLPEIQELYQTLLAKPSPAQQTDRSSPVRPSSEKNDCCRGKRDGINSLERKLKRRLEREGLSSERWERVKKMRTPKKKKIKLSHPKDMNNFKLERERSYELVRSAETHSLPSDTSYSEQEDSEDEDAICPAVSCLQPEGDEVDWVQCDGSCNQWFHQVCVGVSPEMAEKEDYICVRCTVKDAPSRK
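Here, H3K4me3 peptide (12.5 µM in substrate mix) is demethylated by KDM5BΔAP, 200 nM final, after 10 min compound exposure. Formaldehyde product is coupled through FDH (0.25 U/mL in mix) to NADH fluorescence; 30-min ΔRFU feeds dose-response curves.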
An asterisk follows results filed as active.

What do the screens show for `CN(C)C[C@@H]1CN(c2ncccn2)C[C@H]1NC(=O)COc1ccc(Cl)cc1`?
IP6K1 inh: 4.7; KDM5B inh: 28.2µM*

What do the screens show for `CNC(=O)CCn1ncc2cc(OCc3ccccc3-c3ccc(F)cc3F)ccc21`?
IP6K1 inh: -0.7; KDM5B inh: inconclusive

Results for N#Cc1cccnc1N1CCC(NC(=O)c2ccc3cccc(F)c3n2)CC1 ?
IP6K1 inh: 19.5; KDM5B inh: 28.2µM*

What do the screens show for `CC(=O)c1ccc(NC(=O)N[C@H]2CO[C@H]3[C@@H]2OC[C@@H]3n2nnnc2Oc2cccc(N(C)C)c2)cc1`?
IP6K1 inh: -23.7; KDM5B inh: inactive

What do the screens show for `O=C(Nc1cc(C2CC2)nn1-c1ccccc1)c1cccc(Cl)c1`?
IP6K1 inh: -7.8

What do the screens show for `O=C(c1ccc2c(c1)OCO2)N1CCN(c2ccc3nnc(-c4ccccc4)n3n2)CC1`?
IP6K1 inh: 8.9

How did COc1cccc(-c2c(C(=O)NC(C)C)nc3sccn23)c1 do in these assays?
IP6K1 inh: 6.4

Results for O=C(NC1CCCCC1)N[C@H]1CCN2C(=O)c3cc(-c4cccs4)ccc3NC(=O)[C@H]12 ?
IP6K1 inh: -5.2; KDM5B inh: inconclusive

What do the screens show for `O=C(c1ccc2c(c1)OCO2)N1CC2(C1)C(=O)Nc1ccccc12`?
IP6K1 inh: -16.2; KDM5B inh: inactive

How did COc1ccc(Cn2c(=O)c3ccnn3c3ccc(C(=O)O)cc32)cc1 do in these assays?
IP6K1 inh: 6.1; KDM5B inh: inactive

What do the screens show for `CN(Cc1ccsc1)C(=O)c1ccsc1`?
KDM5B inh: inactive

What do the screens show for `Cc1ncc2n1C(=O)N(C1CCN(Cc3ccc(OC(F)(F)F)cc3)CC1)C2`?
IP6K1 inh: 12.7; KDM5B inh: inactive

What do the screens show for `CN(C)CC(O)c1cc2n(n1)CCCN(C(=O)c1cccn1C1CC1)C2` (stereo not given)?
IP6K1 inh: 17.0; KDM5B inh: inactive

What do the screens show for `CCOc1ccc(NC(=O)C2CC(=O)N(c3n[nH]c4cccc(F)c34)C2)cc1` (stereo not given)?
IP6K1 inh: -1.8; KDM5B inh: 22.4µM*

Results for O=C1CCN(C(=O)c2ccccc2)CCCC(C(=O)NCCCN2CCCc3ccccc32)CCN1 (stereo not given) ?
IP6K1 inh: 7.4; KDM5B inh: inconclusive

What do the screens show for `COc1ccc(-c2ccc3ncn(Cc4ccccn4)c(=O)c3n2)cc1F`?
IP6K1 inh: 5.5; KDM5B inh: 35.5µM*

Results for CN(CCc1ccccc1)CCN1CC2(CCN(c3ncccc3C#N)CC2)OC1=O ?
IP6K1 inh: -12.0; KDM5B inh: 31.6µM*

How did O=C(NC1CCN(c2ccc(=O)n(CC3CC3)n2)CC1)c1cnccn1 do in these assays?
IP6K1 inh: -11.1; KDM5B inh: inconclusive

What do the screens show for `Cc1ccccc1-c1nc2cnccn2c1NCCC(=O)N1CCC(C)CC1`?
IP6K1 inh: 18.9; KDM5B inh: 28.2µM*

How did CS(=O)(=O)N1CCc2ccc(C(=O)NCCN3CCc4ccccc4C3)cc21 do in these assays?
IP6K1 inh: -3.6; KDM5B inh: 28.2µM*

How did CCCc1nc(SC)ncc1C(=O)NCCc1ccc(Cl)cc1 do in these assays?
KDM5B inh: inactive

Results for N#Cc1ccccc1CSc1nc(C(F)(F)F)nc2ccccc12 ?
KDM5B inh: inactive

What do the screens show for `CN1CCCC2(C1)CN(Cc1cccnc1)c1ccc(C(=O)NCC3CCCCC3)cc12` (stereo not given)?
IP6K1 inh: 4.0; KDM5B inh: inactive

How did O=C(CCNc1nc(Cl)nc2nc[nH]c12)NCCO do in these assays?
KDM5B inh: inactive

How did COc1ccc(/C=C2\Oc3c(ccc(OS(C)(=O)=O)c3C)C2=O)c(OC)c1 do in these assays?
KDM5B inh: inactive

What do the screens show for `CNC(=O)NC(=O)C(C)Sc1cc(C)c2ccccc2n1` (stereo not given)?
KDM5B inh: inactive

Results for CCC(C)Nc1ncnc2c1CN(C1CCNCC1)C(=O)CN2C (stereo not given) ?
IP6K1 inh: 1.2; KDM5B inh: 35.5µM*

What do the screens show for `COc1ccc(CCN(Cc2ccccc2F)CC2(O)CCCNC2)cc1` (stereo not given)?
IP6K1 inh: -13.1; KDM5B inh: inactive

How did Cc1ccc(C(=O)NC2CCN(c3nc4ncccc4o3)CC2)cc1 do in these assays?
IP6K1 inh: 2.7; KDM5B inh: 35.5µM*

Results for COc1ccc(CC(=O)Nc2cccc3cccnc23)cc1 ?
KDM5B inh: inactive

Results for NC1CCc2nn(CC(=O)NCc3ccc4c(c3)OCO4)c(=O)n2CC1 (stereo not given) ?
IP6K1 inh: -12.9; KDM5B inh: 10µM*

What do the screens show for `COCc1ccc2c(c1)c(OC(C)(C)C(=O)NC1CCN(C)CC1)nn2CCC(C)C`?
IP6K1 inh: -8.5; KDM5B inh: 35.5µM*

Results for O=C(N1CCCC1)N1C2CCC1CN(c1ccc(C(F)(F)F)cc1)C2 ?
IP6K1 inh: 9.4; KDM5B inh: inactive

How did Cc1ccccc1OCC(=O)N1CCC(c2nc3ccccc3s2)CC1 do in these assays?
IP6K1 inh: -15.3; KDM5B inh: inactive

What do the screens show for `O=C(Nc1ccc(Cl)cc1)c1cc(S(=O)(=O)N2CCCc3ccccc32)ccc1F`?
IP6K1 inh: 2.4; KDM5B inh: inconclusive

Results for COc1ccc(CN2CCNc3cc(-c4ccccc4)ncc3C2)cn1 ?
IP6K1 inh: -17.1; KDM5B inh: inconclusive

How did CCc1ccc(C(=O)N2CCCC(c3noc(-c4cc5c(=O)[nH]c(C)cn5n4)n3)C2)cc1 (stereo not given) do in these assays?
IP6K1 inh: 2.1; KDM5B inh: 25.1µM*

Results for O=S(=O)(NCC1Cn2cccc2CN1Cc1cccnc1)c1ccc(F)cc1 (stereo not given) ?
IP6K1 inh: -10.2; KDM5B inh: 28.2µM*

Results for CN1Cc2cccn2CC1CNC(=O)c1ccccc1F (stereo not given) ?
IP6K1 inh: -6.1; KDM5B inh: inconclusive

How did CCCc1nnc([C@H]2CCN(Cc3ncc[nH]3)C2)o1 do in these assays?
IP6K1 inh: 1.4; KDM5B inh: inconclusive

Results for Cc1ccc(OCC(=O)Nc2cccc3cccnc23)cc1C ?
KDM5B inh: inactive

How did CN1CCN(c2cc(=O)c3ccnc(-c4ccnn4C)c3o2)CC1 do in these assays?
IP6K1 inh: -13.5; KDM5B inh: 39.8µM*

Results for O=C(NCC1CCCO1)c1ccccc1NS(=O)(=O)c1ccc2[nH]c(=O)[nH]c2c1 (stereo not given) ?
KDM5B inh: inactive

How did Cn1cnc2cc(-c3ccc(F)cc3)cc(C(=O)NCc3cccnc3)c21 do in these assays?
IP6K1 inh: -6.5; KDM5B inh: 31.6µM*

How did O=C1CC2(CCN(C(=O)C3CCN(C(=O)c4ccc(C(F)(F)F)cc4)CC3)CC2)Oc2ccccc2N1 do in these assays?
IP6K1 inh: 29.8

Results for O=S(=O)(CCSc1nnnn1C1CCCC1)c1cc(Cl)ccc1Cl ?
KDM5B inh: inactive

Results for CC(C)CCN1CCn2c(nnc2C2CCCNC2)C1 (stereo not given) ?
IP6K1 inh: -3.3; KDM5B inh: inconclusive
